Results on eight compounds are retold here after PubChem BioAssay (EPA / NIEHS).

Records with an inconclusive call do not appear. Activity calls are given as the source filed them. Rule for the calls, unless noted: active = hit-call score of the fitted dose curve at least 0.9, where 1 is the maximum; inconclusive = response in the unintended direction; inactive = score below 0.9.

Assay [1] can be described thus: Tanguay_ZF_120hpf_YSE_legacy: (Legacy) Oregon State University Tanguay Lab 120 Hour Post-fertilization zebrafish Assay for Yolk Sac Edema (AID 2283634).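 For AC50: actives raise the incidence of yolk sac edema above the DMSO baseline.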 A digest of the protocol: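 Dechorionate (pronase, 4 hpf) → place one 6 hpf embryo per well → static compound exposure, sealed and foil-covered, 28C, to 120 hpf → record yolk sac edema as present or absent. Final DMSO 0.64%.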

A short description of assay [2]: Tanguay_ZF_120hpf_AXIS_legacy: (Legacy) Oregon State University Tanguay Lab 120 Hour Post-fertilization zebrafish Assay for Body Axis Malformation (AID 2283635).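 For AC50: potency for an increased fraction of larvae scored with body axis malformation.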 A digest of the protocol:
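Chorion is removed with pronase at 4 hpf, then single 6 hpf embryos are dosed (final DMSO 0.64%) and held statically at 28C in sealed, foil-covered plates. At 120 hpf body axis malformation is recorded as present or absent.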

Assay [3] is described as follows: Tanguay_ZF_120hpf_EYE_legacy: (Legacy) Oregon State University Tanguay Lab 120 Hour Post-fertilization zebrafish Assay for Eye Malformation (AID 2283636). The method in brief: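 5D wild-type embryos, pronase-dechorionated at 4 hpf; static exposure 6–120 hpf, 28C, dark; DMSO 0.64% final; 5uM trimethyltin chloride positive control. Binary eye-defect scoring at 120 hpf; dead embryos not scored.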

The nature of assay [4]: Tanguay_ZF_120hpf_JAW_legacy: (Legacy) Oregon State University Tanguay Lab 120 Hour Post-fertilization zebrafish Assay for Jaw Malformation (AID 2283638).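 For AC50: active means more embryos with jaw malformation than DMSO controls.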 A digest of the protocol:
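Steps: dechorionate 4 hpf embryos (pronase); plate 1/well at 6 hpf; add test chemical, 0.64% DMSO final; seal, cover, hold at 28C statically to 120 hpf; score jaw defect presence/absence microscopically. Dead embryos not scored.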

Assay [5] in a line: Tanguay_ZF_120hpf_OTIC_legacy: (Legacy) Oregon State University Tanguay Lab 120 Hour Post-fertilization zebrafish Assay for Otic Vesicle Malformation (AID 2283639). A digest of the protocol:
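Wild-type zebrafish larvae, whole-embryo exposure from early stage to 120 hpf at 28C. Binary brightfield scoring of otic vesicle morphology, fitted in the positive direction against the DMSO baseline.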

The nature of assay [6]: Tanguay_ZF_120hpf_BRAI_legacy: (Legacy) Oregon State University Tanguay Lab 120 Hour Post-fertilization zebrafish Assay for Brain Malformation (AID 2283641). The method in brief: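 Wild-type 5D larvae, static waterborne exposure to 120 hpf, 28C, 0.64% v/v DMSO. Brightfield scoring of brain defects, binary; dead embryos excluded. Positive ctrl 5uM trimethyltin chloride.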

The nature of assay [7]: Tanguay_ZF_120hpf_PFIN_legacy: (Legacy) Oregon State University Tanguay Lab 120 Hour Post-fertilization zebrafish Assay for Pectoral Fin Malformation (AID 2283648).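 Note: each larva judged yes or no for fin defect by brightfield with dead larvae skipped.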 A digest of the protocol:
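Binary pectoral fin malformation call at 120 hpf by brightfield microscopy; 5D wild-type zebrafish, chorion removed at 4 hpf, one embryo per well from 6 hpf, static exposure at 28C; DMSO (0.64% final) as baseline.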

Assay [8] can be described thus: Tanguay_ZF_120hpf_CFIN_legacy: (Legacy) Oregon State University Tanguay Lab 120 Hour Post-fertilization zebrafish Assay for Caudal Fin Malformation (AID 2283649). A digest of the protocol: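 Binary presence or absence of caudal fin malformation at 120 hpf, read by brightfield microscopy, with DMSO as baseline. Larvae came from 5D wild-type embryos exposed statically from 6 hpf at 28C after pronase dechorionation.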

Assay [9] in a line: Tanguay_ZF_120hpf_PIG_legacy: (Legacy) Oregon State University Tanguay Lab 120 Hour Post-fertilization zebrafish Assay for Pigmentation Malformation (AID 2283650). The method in brief:
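Brightfield scoring of pigmentation malformation at 120 hpf, recorded as binary present/absent per larva. Exposure: dechorionated 5D wild-type embryos, one per well, static from 6 hpf at 28C, final DMSO 0.64% (vol/vol). Dead embryos not scored.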

Assay [10] can be described thus: Tanguay_ZF_120hpf_CIRC_legacy: (Legacy) Oregon State University Tanguay Lab 120 Hour Post-fertilization zebrafish Assay for Circulatory Malformation (AID 2283651). The method in brief:
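Binary circulatory-malformation call at 120 hpf via brightfield imaging, relative to DMSO controls. Embryos (5D strain, chorion removed) received static, light-shielded exposure at 28C.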

Assay [11] can be described thus: Tanguay_ZF_120hpf_TRUN_legacy: (Legacy) Oregon State University Tanguay Lab 120 Hour Post-fertilization zebrafish Assay for Truncated Body (AID 2283655). The method in brief:
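Truncated body is recorded as a binary endpoint at 120 hpf by brightfield imaging of wild-type 5D larvae. Exposure runs statically from 6 hpf at 28C with 0.64% DMSO; embryos dying earlier are not scored.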

The nature of assay [12]: Tanguay_ZF_120hpf_NC_legacy: (Legacy) Oregon State University Tanguay Lab 120 Hour Post-fertilization zebrafish Assay for Notochord and Tail Malformation (AID 2283656). The method in brief:
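Binary notochord-distortion calls, made by brightfield inspection, form the read-out; activity is fitted in the positive direction against DMSO. Exposure ran statically from 6 to 120 hpf at 28C with 0.64% DMSO.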

Assay [13] in a line: Tanguay_ZF_120hpf_SNOU_legacy: (Legacy) Oregon State University Tanguay Lab 120 Hour Post-fertilization zebrafish Assay for Snout Malformation (AID 2283637). The method in brief:
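Binary brightfield scoring of snout malformation at 120 hpf. Dechorionated 5D wild-type embryos, one per well, static exposure from 6 hpf at 28C, sealed and dark; final DMSO 0.64% (vol/vol), DMSO as baseline; 5uM trimethyltin chloride positive control.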

Assay [14] is described as follows: Tanguay_ZF_120hpf_PE_legacy: (Legacy) Oregon State University Tanguay Lab 120 Hour Post-fertilization zebrafish Assay for Pericardial Edema (AID 2283640).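 For AC50: potency for increased incidence of pericardial edema versus DMSO baseline.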 A digest of the protocol:
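Embryos from wild-type 5D adults were staged, then dosed in 0.64% DMSO. They were kept sealed in the dark at 28C until 120 hpf. Pericardial edema was then recorded as present or absent.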

A short description of assay [15]: Tanguay_ZF_120hpf_SOMI_legacy: (Legacy) Oregon State University Tanguay Lab 120 Hour Post-fertilization zebrafish Assay for Somite Malformation (AID 2283647). A digest of the protocol:
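Read-out: presence or absence of somite malformation in 120 hpf larvae, gain-of-signal relative to DMSO baseline. Embryos lacked chorion (pronase, 4 hpf) and were exposed statically from 6 hpf at 28C; dead larvae not scored.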

Read-out in assay [16]: solute carrier (SLC22A6), SLC22A6 (gene 9356)
Put plainly: LTEA_HepaRG_SLC22A6: Life Technologies and Expression Analysis (LTEA) Assay for solute carrier (SLC22A6) using HepaRG (AID 2283653; active = hit-call score of the fitted dose curve at least 0.9, where 1 is the maximum; inactive = score below 0.9). The note with it: mRNA level, 48 h; actives raise or lower the signal. A digest of the protocol: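 Read-out is SLC22A6 transcript level by qRT-PCR, normalised to three housekeeping genes and fitted for gain or loss relative to 0.5% DMSO vehicle. Human HepaRG cells received chemicals at up to 100 uM for 48 h.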

Assay [17] can be described thus: Tanguay_ZF_120hpf_SWIM_legacy: (Legacy) Oregon State University Tanguay Lab 120 Hour Post-fertilization zebrafish Assay for Swim Bladder Malformation (AID 2283654).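 Note: swim bladder malformation in each larva scored yes or no under brightfield.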 The method in brief: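 Tropical 5D embryos dechorionated at 4 hpf; 1 embryo/well from 6 hpf; static, sealed, dark exposure at 28C until 120 hpf; final DMSO 0.64%; 5uM trimethyltin chloride positive control; swim bladder defect recorded yes/no; dead embryos not scored.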

Read-out in assay [18]: solute carrier (SLC10A1), SLC10A1 (gene 6554)
Put plainly: LTEA_HepaRG_SLC10A1: Life Technologies and Expression Analysis (LTEA) Assay for solute carrier (SLC10A1) using HepaRG (AID 2283657; active = hit-call score of the fitted dose curve at least 0.9, where 1 is the maximum; inactive = score below 0.9). The note with it: mRNA level, 48 h; actives raise or lower the signal. A digest of the protocol:
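HepaRG, 48 h exposure, 8-pt half-log curve from 100 uM in 0.5% DMSO, duplicates. Read-out: TaqMan qRT-PCR of SLC10A1 mRNA, normalized to three housekeeping genes. Gain/loss fit vs DMSO baseline.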

Read-out in assay [19]: matrix metalloproteinase-1 (MMP1), MMP1 (gene 4312)
Put plainly: LTEA_HepaRG_MMP1: Life Technologies and Expression Analysis (LTEA) Assay for matrix metalloproteinase-1 (MMP1) using HepaRG (AID 2283658; active = hit-call score of the fitted dose curve at least 0.9, where 1 is the maximum; inactive = score below 0.9). The note with it: mRNA level, 48 h; actives raise or lower the signal. The method in brief:
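HepaRG, ~100,000 cells/well, 48 h pre-culture; serum-free induction medium; test chemical 8 conc (max 100 uM, half-log), duplicate, 48 h; 0.5% DMSO; qRT-PCR MMP1, housekeeping-normalized; gain/loss fit vs DMSO.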

With `CCOC(=O)COc1cc(-c2nn(C)c(OC(F)F)c2Cl)c(F)cc1Cl`, the compound was called inactive in [1], in [2], in assay [3], in assay [4], in [5] and in assay [6]. For the same compound, the outcome in assay [7], in [8], in assay [9], in assay [10], in [11] and in assay [12] was inactive.

`Cc1nn(-c2cc(NS(C)(=O)=O)c(Cl)cc2Cl)c(=O)n1C(F)F`: the outcome in assay [1], in [2], in [3], in [13], in assay [4] and in [5] was inactive. Further, the result in assay [14], in assay [6], in [7], in [9], in [10] and in [11] was inactive.

`CCOP(=O)(NC(C)C)Oc1ccc(SC)c(C)c1` (stereo not given): the AC50 (usually the midpoint of the concentration-response curve, whichever way the signal moves) is 24.8 µM (active) in [1]; 22.1 µM (active) in [2]; 14.6 µM (active) in [3]; 20.9 µM (active) in assay [13]; 21.6 µM (active) in assay [4]; 25.6 µM (active) in assay [14]. The results for the AC50 in [6] and in [7] were 61.8 µM (active) and 16.9 µM (active), respectively. In addition, the compound was classed as inactive in [5], in [15], in assay [8], in assay [9], in assay [10] and in [11]. Further, in [12], the compound was classed as inactive.

In the case of `CSc1nnc(C(C)(C)C)c(=O)n1N`, the result in [1], in assay [2], in [3], in [13], in [4] and in assay [5] was inactive. Also, the compound was classed as inactive in assay [14], in assay [6], in assay [7], in assay [8], in assay [10] and in assay [11]. Also, the outcome in assay [12] was inactive.

Take `CSc1nc(NC(C)C)nc(NC(C)C)n1`: the compound was classed as inactive in assay [1], in assay [2], in [3], in assay [13], in [4] and in assay [5]. The compound was classed as inactive in assay [14], in assay [6], in assay [15], in [7], in assay [8] and in assay [9]. For the same compound, the compound was classed as inactive in assay [10], in [16], in assay [17], in assay [12] and in [19]. Further, the AC50 in assay [18] is 61.6 µM (active).

Consider `CN1COCN(Cc2cnc(Cl)s2)C1=N[N+](=O)[O-]`, for which the call in assay [1], in [2], in assay [3], in [13], in assay [4] and in [5] was inactive. The result in [14], in [6], in assay [7], in [9], in assay [10] and in assay [17] was inactive. In addition, in assay [11], the compound was called inactive.

Consider `Nc1c(Cl)cc([N+](=O)[O-])cc1Cl`, for which the AC50 in assay [1] is 33 µM (active); in assay [2], 40.4 µM (active); in assay [13] it was 31.1 µM (active); in [4], 31.4 µM (active); in assay [5] it was 36.4 µM (active); in [14], 43.1 µM (active). The AC50 in assay [6] was 46.3 µM (active); in assay [7] it was 42.1 µM (active); in assay [8], 39.1 µM (active); in assay [9], 10.8 µM (active); in [11], 34.7 µM (active). For the same compound, the call in [15], in assay [10] and in assay [17] was inactive.

For `C[Si](Cn1cncn1)(c1ccc(F)cc1)c1ccc(F)cc1`, the AC50 in assay [1] was 40.9 µM (active); in [2], 10.3 µM (active); in [3], 46.9 µM (active); in [13], 12 µM (active); in [4], 13.4 µM (active); in [5] it was 12.7 µM (active). The AC50 in assay [14] was 9.78 µM (active); in assay [6] it was 47 µM (active); in assay [7] it was 20.9 µM (active); in [8] it was 36 µM (active); in assay [11], 11 µM (active). Moreover, the call in assay [9] and in assay [10] was inactive.
